Laboratory results reported in publication PMC5540273 (PLoS ONE, 2017).

Tests used:
Details in all cases: concentration: 1 μM, replicates: in singlicate; n = 1
STK16 = system: STK16
STK33 = system: STK33
STK35 = system: STK35
STK36 = system: STK36
STK39 = system: STK39
SYK = system: SYK
SgK110 = system: SgK110
TAK1 = system: T1, TAK1
T1 construct: gene MAP3K7

TAOK1 = system: TAOK1
TAOK2 = system: TAOK2
TAOK3 = system: TAOK3
TBK1 = system: TBK1
TEC = system: TEC
TESK1 = system: TESK1
TGFBR1 = system: TGFBR1
TGFBR2 = system: TGFBR2
TIE1 = system: TIE1
TIE2 = system: T2, TIE2
T2 construct: gene TEK

TLK1 = system: TLK1
TLK2 = system: TLK2
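Further: KINOMEscan kinase panel screen.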

SMILES | %Inh (STK16) [%] | %Inh (STK33) [%] | %Inh (STK35) [%] | %Inh (STK36) [%] | %Inh (STK39) [%] | %Inh (SYK) [%] | %Inh (SgK110) [%] | %Inh (TAK1) [%] | %Inh (TAOK1) [%] | %Inh (TAOK2) [%] | %Inh (TAOK3) [%] | %Inh (TBK1) [%] | %Inh (TEC) [%] | %Inh (TESK1) [%] | %Inh (TGFBR1) [%] | %Inh (TGFBR2) [%] | %Inh (TIE1) [%] | %Inh (TIE2) [%] | %Inh (TLK1) [%] | %Inh (TLK2) [%]
Fc1cc(Cl)ccc1Nc1ccnc2cc(I)ccc12 [GW551191] | 9 | 0 | 57 | 0 | 15 | 0 | 4 | 0 | 0 | 0 | 0 | 11 | 22 | 12 | 17 | 50 | 0 | 0 | 21 | 0
O=C(Nc1n[nH]c2nc(-c3nccs3)c(Br)cc12)C1CCCC1 [SB-742609] | 0 | 0 | 0 | 0 | 21 | 20 | 0 | 0 | 0 | 0 | 0 | 0 | 0 | 43 | 31 | 0 | 14 | 0 | 0 | 0
CCn1c(-c2cccnc2O)nc2cnccc21 [SB-736715] | 0 | 0 | 0 | 0 | 0 | 0 | 0 | 0 | 0 | 0 | 0 | 0 | 0 | 0 | 0 | 0 | 0 | 6 | 0 | 0
Cc1ccc(NC(=O)Nc2cc(C(C)(C)C)nn2-c2ccccc2)cc1 [GSK1014915] | 0 | 0 | 0 | 0 | 2 | 28 | 0 | 0 | 0 | 0 | 0 | 0 | 11 | 13 | 18 | 1 | 9 | 0 | 2 | 0
COc1cc2ncn(-c3cc(OCC4CCCO4)c(C(N)=O)s3)c2cc1OC (stereo not drawn) [GSK204607] | 5 | 0 | 90 | 0 | 0 | 12 | 0 | 18 | 0 | 0 | 0 | 23 | 0 | 0 | 4 | 0 | 0 | 0 | 0 | 11
COc1ccccc1CNC(=O)c1cc(C(=O)c2ccccc2C)c[nH]1 [GSK364507] | 11 | 0 | 0 | 0 | 14 | 16 | 0 | 0 | 0 | 0 | 0 | 19 | 0 | 36 | 9 | 0 | 0 | 0 | 0 | 0
Cn1ccc2ncnc(Oc3ccc(Nc4nc5ccccc5[nH]4)cc3)c21 | 15 | 0 | 19 | 0 | 0 | 0 | 0 | 0 | 0 | 0 | 0 | 0 | 0 | 0 | 0 | 0 | 5 | 0 | 0 | 0
CC(=O)Nc1nc2cnc(Nc3cc(NC(=O)c4cccc(CCC#N)c4)ccc3C)nc2s1 | 17 | 0 | 0 | 16 | 0 | 15 | 13 | 42 | 0 | 0 | 0 | 24 | 10 | 0 | 0 | 0 | 0 | 0 | 0 | 7
CC1=C(C(=O)Nc2cc3cn[nH]c3cc2F)C(c2ccc(C(F)(F)F)cc2)CC(=O)N1 (stereo not drawn) [GSK429286] | 14 | 0 | 0 | 0 | 20 | 4 | 0 | 0 | 0 | 0 | 0 | 4 | 18 | 30 | 0 | 0 | 12 | 0 | 10 | 0
Cc1cccc(-c2cc(Nc3ccncc3)c3ccccc3n2)n1 [GSK223675] | 19 | 0 | 0 | 0 | 0 | 2 | 0 | 0 | 0 | 0 | 0 | 28 | 0 | 63 | – | 0 | 0 | 0 | 21 | 0
CN(C)CCN(C)C(=O)c1cc(-c2ccncc2)c(-c2ccc(Cl)c(O)c2)o1.Cl.Cl [SB-710397] | 4 | 0 | 0 | 0 | 33 | 17 | 6 | 0 | 0 | 0 | 0 | 0 | 6 | 43 | 0 | 72 | 7 | 0 | 0 | 0
